# Data as given in the supplement of paper PMC12350171.
# Structures can show the parent of a compound that is named as a salt. Unmarked numbers belong to inactive results.
# What was measured:
# Details in all cases: 20 µM
# [1] = system: Haemophilus parainfluenzae; experiment: growth AUC normalised to DMSO control (fraction of control); higher = less growth inhibition, active = hit call of the paper
# Procedure, shortened: (§1)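 Pathogens passaged twice anaerobically were inoculated at a starting OD578 of 0.01 into pre-reduced mGAM plates with drug at 20 μM and 1% DMSO, sealed with breathable membranes. Haemophilus parainfluenzae medium was supplemented with hemin and NAD. OD578 was read hourly for 24 h, with three biological replicates. Growth-curve AUC was computed by the trapezoidal rule up to the exponential-to-stationary transition and normalised to DMSO controls on the same plate.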
# [2] = system: Salmonella enterica typhimurium; experiment: as above
# Procedure, shortened: as §1
# Shigella flexneri = experiment: as above
# Procedure, shortened: as §1
# Vibrio cholerae = experiment: as above
# Procedure, shortened: as §1
# [3] = system: Yersinia pseudotuberculosis; experiment: as above
# Procedure, shortened: as §1
# P. vulgatus RND KO = experiment: growth AUC normalised to DMSO control (median) (fraction of control); higher = less growth inhibition, active = hit call of the paper
# Procedure, shortened: (§2)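 Anaerobic growth was tracked hourly at OD578 for 24 h in 96-well plates of mGAM seeded at OD578 0.01 with each approved-drug library compound at 20 μM and 1% DMSO. Strains had first been passaged twice overnight without oxygen. Three biological replicates were run. The reported median is the area under the curve, calculated by the trapezoidal rule on curves truncated at entry into stationary phase and normalised to vehicle wells on the same plate.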
# P. vulgatus WT = experiment: as above
# Procedure, shortened: as §2
# [4] = system: S. enterica typhimurium WT; experiment: as above
# Procedure, shortened: as §2
# [5] = system: S. enterica typhimurium tolC KO; experiment: as above
# Procedure, shortened: as §2
# 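For growth AUC normalised to DMSO control (median) in this document: active when median AUC fell below 0.1.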
Structure (SMILES),growth AUC normalised to DMSO control [1],growth AUC normalised to DMSO control [2],growth AUC normalised to DMSO control (Shigella flexneri),growth AUC normalised to DMSO control (Vibrio cholerae),growth AUC normalised to DMSO control [3],growth AUC normalised to DMSO control (P. vulgatus RND KO),growth AUC normalised to DMSO control (P. vulgatus WT),growth AUC normalised to DMSO control [4],growth AUC normalised to DMSO control [5]
CC(O)(CS(=O)(=O)c1ccc(F)cc1)C(=O)Nc1ccc(C#N)c(C(F)(F)F)c1 (stereo not drawn) [Bicalutamide],1.12,1.05,1.08,1.1,1.01,0.982,0.988,1.01,0.954
CC(C)(N)Cc1ccccc1 [Phentermine hydrochloride],1.02,1.02,1.03,1.04,1.01,0.0617 (active),0.458,0.992,0.996
CC(Cc1ccccc1)NCCC(c1ccccc1)c1ccccc1 (stereo not drawn) [Prenylamine lactate],1.05,1.01,1.07,1.02,1.02,1.04,1.04,0.993,0.97
C[C@H](N)[C@H](O)c1ccc(O)c(O)c1 [Levonordefrin],1.04,1.01,1,1,1.03,1.01,1.03,0.99,1
CCC1(CC)C(=O)C=CNC1=O [Pyrithyldione],1.01,0.992,1,1.05,1,1.01,1,1.02,0.998
CCC1(C)CC(=O)NC(=O)C1 [Bemegride],1.02,1.02,1.01,1.05,1.01,1.03,1.08,1.02,1.01
CN1[C@@H]2CC[C@H]1C[C@@H](OC1c3ccccc3CCc3ccccc31)C2 [Deptropine citrate],0.95,0.993,0.971,0.926,0.965,0.941,0.945,0.994,0.942
